In the library only some 4.6% were active in any assay of this set; here they are far more common.
TRHR enhancer – TRH receptor (human) allosteric enhancement. P34981. TRHR cells, fluo-8 calcium fluorescence, EC20 TRH enhancement. enhancement, % at 2 µM. 0.66% of 360,000 active; in the data active means enhancement above about 30%; further: 0% is about no effect
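TRHR-expressing cells loaded with fluo-8 calcium dye were read kinetically (ex 480/em 530) during compound addition, then stimulated with an EC20 of TRH (10 nM final). Enhancement of the Gq-mediated intracellular calcium response was scored.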
D1 antagonist – blocks dopamine activation of the human D1 receptor; P21728; HEK293 TREx D1 cells, calcium flux, dopamine EC80; stronger effect = lower value; activity change, negative = inhibition, % at 10 µM; 3.2% of 360,000 active; AID 504652; in the data active means activity change below about -30%; further: on the % scale 0 is the no-effect control and ±100 the full control effect
Target sequence (P21728 whole entry, looked up): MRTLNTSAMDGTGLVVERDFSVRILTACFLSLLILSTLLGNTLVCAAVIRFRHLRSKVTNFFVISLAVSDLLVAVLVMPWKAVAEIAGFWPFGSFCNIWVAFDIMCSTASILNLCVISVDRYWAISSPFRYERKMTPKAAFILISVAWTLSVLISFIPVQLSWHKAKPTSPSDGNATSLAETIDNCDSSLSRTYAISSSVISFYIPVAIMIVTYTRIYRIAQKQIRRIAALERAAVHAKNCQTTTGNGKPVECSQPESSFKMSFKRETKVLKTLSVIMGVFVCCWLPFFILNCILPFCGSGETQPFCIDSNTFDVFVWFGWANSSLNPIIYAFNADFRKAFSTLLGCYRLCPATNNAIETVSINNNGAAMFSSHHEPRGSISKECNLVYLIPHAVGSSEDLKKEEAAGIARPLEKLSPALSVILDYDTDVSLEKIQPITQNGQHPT
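Compound effects on dopamine-evoked calcium signalling were measured in tetracycline-induced HEK293 Trex D1 cells. Dopamine at EC80 followed a 180 s compound pre-read, and fluorescence was tracked kinetically for 180 s more.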
TRHR ag – agonists of human TRH receptor. TRHR cells, calcium flux fluo-8, FDSS agonist mode. 0.18% of 360,000 active. activation, % at 2 µM. AID 493084. P34981; further: 0% is about no effect
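Read-out: compound-evoked intracellular calcium rise in TRHR cells, fluo-8 dye, kinetic FDSS fluorescence at 1 s/cycle following a 10-cycle baseline. Cells cultured overnight before dye loading (30 min–1.5 h, RT).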
Epigenetic derep – regulators of epigenetic silencing causing reporter derepression in mouse cells. murine LDR cells, GFP reporter derepression, 30 h. Potency, µM (titrated, usually from 53.9 µM), for inactives: top-dose GFP activation, actives largely listed as activators. 0.2% of 280,000 active. AID 1865; active means well fitted activation curve with a large enough effect; inconclusive means small, poorly fitted or top-dose-only effect; further: potency means the concentration at half of the fitted maximal effect; % of control where 0% means no effect; nearly all actives have a fitted effect of over 60% in size
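Reporter derepression read as number of fluorescent GFP-positive objects, 20-120 um in size, counted by laser-scanning cytometer. Mouse LDR line with an epigenetically silenced CMV-GFP locus; compound incubation 30 h, 37 C.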
D1 PAM – human D1 dopamine receptor positive modulation; P21728; HEK293 TREx D1 cells, calcium flux, dopamine EC20 potentiation; potentiation, % at 10 µM; 0.036% of 360,000 active; in the data active means potentiation above about 30%; further: 0% is about no effect
D1 agonist – human D1 receptor agonism; P21728; HEK293 T-REx D1 cells, calcium flux, agonist mode; activation, % at 2 µM; 1% of 360,000 active; AID 504660; further: 0% is about no effect
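Inducible HEK293 T-REx D1 cells, force-coupled to calcium signalling, were plated at 4000 cells/well with tetracycline and held overnight at 30 C. After no-wash calcium dye loading, compound-evoked calcium rise over 180 s flagged agonists.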
* marks the source's active call; other numbers are inactive results; ? = inconclusive; . = no result shown; [ ] = another dose, or the depositor's remark. Unless noted, no stated cut-off is given here; in the data, active means activation above about 30%; inactive means the rest.

SMILES	TRHR enhancer	D1 antagonist	TRHR ag	Epigenetic derep	D1 PAM	D1 agonist
CC(C)[C@H](NC(=O)c1ccccc1F)C(=O)NCc1ccc(S(N)(=O)=O)cc1	-16	11	0	.	3	0
O=C(NCCOc1ccccc1)c1cc(C(=O)NCCOc2ccccc2)cc([N+](=O)[O-])c1	-3	-40*	0	1%	-7	9
O=C(NC1CC1)c1cc2cc(Br)ccc2s1	-5	-32*	0	.	-12	7
O=[N+]([O-])c1cccc(NC(=S)Nc2nc(-c3ccc(Cl)cc3Cl)cs2)c1	3	-31*	1	.	-7	7
N#Cc1ccc(CS(=O)(=O)c2nnnn2-c2ccccc2)cc1	.	.	.	0%	.	.
Oc1ccc(C23CCCC2C2(CCCC2)c2ccc(O)cc2O3)c(O)c1 (centres undefined)	5	-8	0	.	.	152*
CCn1c(SC)nc2c([nH]c3ccccc32)c1=O	1	27	1	-1%	-1	-1
CCC1CN(C(=O)N2CCC(C(=O)NCc3cccc(C)c3)CC2)c2ccccc2O1 (centres undefined)	-5	-32*	0	2%	-2	0
O=S(=O)(Nc1cccc(Cl)c1)c1ccc2[nH]c3c(c2c1)CCCCCC3	3	23	0	11%	-1	1
COc1ccc(CCNC(=O)CN2C(=O)COc3ccc(S(=O)(=O)N4CCOCC4)cc32)cc1OC	-1	-52*	0	.	-2	2
Clc1ccc(CN2CCN(c3ncccn3)CC2)c(Cl)c1	-4	-37*	-1	.	-4	7
COc1ccccc1C1c2c(-c3ccc(Cl)cc3)n[nH]c2C(=O)N1c1ccc(C)cc1 (centres undefined)	1	13	4	10%	1	1
CC(C)N1CCc2c(sc(NC(=O)Cc3ccccc3)c2C(N)=O)C1	2	9	1	.	-1	3
CCOc1ccccc1C(=O)NCC(=O)N(C)Cc1ccccc1C	-6	-43*	0	.	-4	6
COc1ccc(CCNc2ncnc3c2nnn3C)cc1OC	2	.	0	1%	-2	15
CCOC(=O)Cn1c(=N)n(CCOc2cccc(C)c2)c2ccccc21	0	-3	0	0%	-2	14
Cc1cnc(NS(=O)(=O)c2ccc(Cl)cc2)c(Br)c1	3	-38*	-1	-2%	-1	1
COC(=O)c1ccccc1NC1CC(=O)N(c2c(C)cccc2C)C1=O (centres undefined)	33*	3	1	-2%	-3	2
Cc1cc(C)c(-c2csc(NC(=O)/C=C/c3cccs3)n2)c(C)c1	-1	-37*	1	15%	-2	2
COc1ccc(CC(=O)NCCc2csc(-c3ccc(Cl)cc3)n2)cc1	3	-14	-1	-1%	-7	1
COc1ccc(NC(=O)Cn2c(=O)cc(C)c3c(C)nn(C)c32)cc1	26	-17	0	0%	-5	13
O=C(CN1CCCCCCC1)N/N=C/c1ccccc1F	4	-39*	-1	-3%	-5	-1
CC(C)CCC(C(=O)O)C(C)CC(=O)NC1CCCCC1 (centres undefined)	11	4	0	-1%	1	1
COc1ccc(OC)c(/C=C(/C#N)c2nc(-c3ccc(-c4ccccc4)cc3)cs2)c1	2	-9	1	-1%	1	5
Cc1ccc(C)c(S(=O)(=O)NCc2cccnc2)c1	5	8	0	-1%	-6	-2
SMILES	TRHR enhancer	D1 antagonist	TRHR ag	Epigenetic derep	D1 PAM	D1 agonist
O=C(Nc1ccc(C(=O)NCCCN2CCN(c3ccccc3)CC2)cc1)C1=CSCCO1	10	-39*	5	.	-7	36*
CC(Sc1ncnc2sc(-c3ccccc3)cc12)C(=O)N1CCNC1=O (centres undefined)	0	-41*	0	.	-1	13
CCc1nn2c(=O)cc(COC(=O)c3cccs3)nc2s1	3	7	1	0%	-6	5
O=C(CCC(=O)NNC(=O)COc1ccc(Br)cc1)NCc1ccccc1	5	-34*	0	0%	-1	0
CCC1CCCCN1C(=O)COC(=O)c1cc2ccccc2cc1O (centres undefined)	-1	-32*	0	-3%	-9	15
COC(CC(=O)NNC(=S)Nc1ccccc1)OC	-9	4	1	7%	-6	3
COc1ccc(-c2oc3ncn4nc(-c5ccccc5Br)nc4c3c2-c2ccc(OC)cc2)cc1	-3	-11	-1	-2%	0	-1
N#Cc1ccc(Oc2ccc(S(=O)(=O)N3CCCC3)cn2)cc1	-6	-10	0	.	-2	5
COc1ccc(Cl)cc1NC(=O)C(C)OC(=O)C1=NNC(=O)CC1 (centres undefined)	2	-66*	0	.	-2	0
O=C(Cn1ncc2ccsc2c1=O)N1CCN(c2ccc(Cl)cc2)CC1	9	-28	0	5%	-3	8
CCN(C(=O)CSc1nc2ccccc2nc1Cc1ccccc1OC)c1ccccc1	-6	-45*	0	-3%	0	3
CCOC(=O)c1sc(NC(=O)CCN2C(=O)c3cccc([N+](=O)[O-])c3C2=O)c(C(=O)OCC)c1C	-4	-33*	0	-1%	2	2
O=C(Nc1c2c(nn1-c1ccc(F)cc1)CS(=O)C2)c1ccc2c(c1)OCO2 (centres undefined)	0	14	0	.	-5	2
Fc1ccc(F)c(Nc2c3c(nc4ccc(Cl)cc24)CCC3)c1	43*	-7	-1	3%	-4	4
COc1cccc2sc(NC(=O)c3ccc(S(=O)(=O)N4CCC(C)CC4)cc3)nc12	3	1	0	0%	1	2
CN(C)Cc1c(O)ccc2cc(-c3nc4ccccc4n3C)c(=O)oc12	40*	3	23	.	-3	22
CC(=O)N1CCc2c(sc3c2c(=O)n(-c2ccc(C)cc2)c(=O)n3Cc2ccccc2C)C1	-8	19	1	0%	-2	-1
CC(NC(=O)c1ccc(F)cc1)c1ccccc1 (centres undefined)	8	4	0	-1%	1	1
CC(=O)N1CCN(S(=O)(=O)c2cccc(C(=O)Nc3cc(C(F)(F)F)ccc3N3CCOCC3)c2)CC1	8	-31*	1	.	-10	0
Cc1ccc(C)c(N2CCN(C(=O)CCNS(=O)(=O)c3ccc4c(c3)oc(=O)n4C)CC2)c1	2	-35*	0	.	-12	11
COc1ccc(-c2nc(N3CCN(S(=O)(=O)c4ccccc4)CC3)c3ccccc3n2)cc1	-4	25	0	.	3	4

Assay outcomes from PubChem.
